# Values without a mark were called inactive.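 The calls were made as follows: active = GFP response vs DMSO above 150% with enough events counted; inconclusive = fewer than 70 events counted for a yeast strain; inactive = the rest.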
# Assay: MEP2-GFP expression modulation in yeast, confirmation, flow cytometry, third cherry pick, S. cerevisiae (AID 504321);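 also: median per-cell GFP fluorescence by flow cytometry across all yeast cells; ratio of sample to DMSO median GFP so 100% equals the DMSO level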
# Details: S. cerevisiae MEP2-GFP strain, 3 h, at 10 µM, active compounds read high
row,Compound,GFP response vs DMSO [%]
1,COc1ccccc1-c1cc(C(F)(F)F)nc(S(=O)(=O)CCCC(=O)O)n1,110
2,C/C(=N\NC(=O)c1ccccc1)c1ccccc1F,116
3,C=CCNc1nc(N)c([N+](=O)[O-])c(Nc2ccccc2OC)n1,103
4,COc1ccc(N/C=C/C(=O)c2ccc(Cl)cc2)cc1,116
5,COc1cccc(N/C=C/C(=O)c2ccc(C)cc2)c1,112
6,COC1=C/C(=C/c2c(N)n3cc(C)sc3nc2=O)C=CC1=O,131
7,Cn1c(=O)c2c(n3cnnc13)-c1ccccc1CC21CCCC1,112
8,Cc1cc(C)c2ccc(C(=O)O)nc2c1O,112
9,Cn1c(NCCCO)nc2c(c1=O)C1(CCCCC1)Cc1ccccc1-2,112
10,Cc1ccc(C)c(Nc2ncnc(N)c2[N+](=O)[O-])c1,108
11,CCN(CC)C(=O)Oc1cc(=O)n(C)c2ccccc12,112
12,CN(C)CCCNc1cc(O)c2ncccc2c1,118
13,C/C(=C\C(=O)c1ccccc1)Nc1cccc(O)c1,110
14,N#Cc1c(N)nc(N)nc1Nc1ccc(Br)cc1,110
15,Oc1ccc(Cl)c2cccnc12,101
16,CNc1nc(C)c([N+](=O)[O-])c(Nc2ccc(OC)cc2)n1,105
17,O=C(O)c1ccc2cccnc2c1O,101
18,COc1cccc2c(Cl)c(CCCl)c(C)nc12,101
19,OCCN1CCN(c2ncnc3ccc(Br)cc23)CC1,112
